Assay results published in PubChem BioAssay (Tox21).
Records with an inconclusive call do not appear. Calls of active or inactive are those of the source. Unless noted, calls come from the whole dose curve; as a rule, active = well fitted curve in the direction sought with a large enough effect in the repeat runs; inconclusive = weak or mixed curves; inactive = no such curve, though single readings can be large; an effect the other way counts as inactive or inconclusive.

Legend:
[1] = qHTS assay to identify small molecule antagonists of the estrogen related receptor signaling pathway with the pleiotropic PPARgamma coactivator (PGC) from Tox21 10K library - cell viability counter screen (AID 1224840; active = well fitted cell-killing curve with a large enough effect in the repeat runs, not every such curve was filed as active; note: nearly all actives have a fitted effect of over 40% in size)
How it was run: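 Following seeding of 2,000 PGC/ERR cells/well and 6 hours' incubation, test compounds were delivered in DMSO. The plates then sat 17.5 hours at 37 C before a fluorogenic live-cell protease reagent (CellTiter-Fluor) was read after 30 min.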

[2] = molecular target: Thyrotropin receptor (Homo sapiens) (UniProt P16473); assay: qHTS assay to identify small molecule agonists of the thyroid stimulating hormone receptor (TSHR) signaling pathway (AID 1224843; calls by dose curve; note: nearly all actives have a fitted effect of over 45% in size)
How it was run: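 TSHR-HEK293 cells in agonist mode, 30 min room-temperature step, then cAMP measured by competitive HTRF (cAMP-d2 with anti-cAMP cryptate) after 1 h at room temperature. Tested at 15 concentrations in triplicate.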

[3] = qHTS assay to identify small molecule agonists of the hypoxia (HIF-1) signaling pathway - cell viability counter screen (AID 1224844; calls by dose curve; note: nearly all actives have a fitted effect of over 50% in size)
How it was run: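 Cells (HRE-bla ME-180, 2,000 per well) sat 5 hrs at 37C, got compound for 17 hrs, were read for CCF4-AM FRET, and were finally lysed with CellTiter-Glo for a 30 min room-temperature luminescence read.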

[4] = qHTS assay to identify small molecule agonists of H2AX (AID 1224845; active = well fitted activation curve with a large enough effect in the signal ratio in the repeat runs, not every such curve was filed as active; the % refers to the signal ratio)
How it was run: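 Wild-type CHO-K1 cells, plated overnight, exposed 3hr at 37C to 15 concentrations (0.76% DMSO final). Lysed, then HTRF anti-pH2AX (S139) cryptate and anti-H2AX-d2 antibodies, 24 hr room temperature; 665/620 nm emission read.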

[5] = qHTS assay to identify small molecule agonists of the hypoxia (HIF-1) signaling pathway (AID 1224846; active = well fitted activation curve with a large enough effect in the signal ratio in the repeat runs, not every such curve was filed as active; the % refers to the signal ratio)
How it was run: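 A low-serum medium (0.5% dialyzed FBS) holding 2,000 HRE-bla ME-180 cells per well is preincubated for 5 hrs, dosed with compounds by pintool, and kept a further 17 hrs at 37C, 5% CO2 before CCF4-AM FRET detection of beta-lactamase.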

[6] = qHTS assay to identify small molecule agonists of H2AX - cell viability counter screen (AID 1224847; calls by dose curve; note: top concentration of the series differs between compounds; nearly all actives have a fitted effect of over 30% in size)
How it was run: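 Counter-screen for viability: CellTiter-Glo ATP luminescence read after 3 h compound treatment (15-point titration, 0.76% DMSO final) of CHO-K1 cells at 37C, with 30 min room-temperature reagent incubation.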

[7] = qHTS RealTime-Glo MT Cell Viability Assay in HepG2 cells - 24 hour (AID 1224867); note: nearly all actives have a fitted effect of over 50% in size
How it was run: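 Real-time, nonlytic viability: 600 HepG2 cells/well mixed with NanoLuc enzyme plus prosubstrate; 5 h settle, compound (DMSO) added by pintool; luminescence monitored over 40 h at 37 C.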

[8] = qHTS RealTime-Glo MT Cell Viability Assay in HEK293 cells - 32 hour (AID 1224868); note: top concentration of the series differs between compounds; nearly all actives have a fitted effect of over 50% in size
How it was run: (§1)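 Cells + reagent dispensed (600 cells/well, HEK293) → 5 h at 37 C/5% CO2 → 23 nL compound in DMSO pinned → 40 h at 37 C → luminescence read at 0, 8, 16, 24, 32, 40 h.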

[9] = A CellTox Green Cytotoxicity Assay to monitor cytotoxicity in HEK293 cells - 0 hour (AID 1224869); note: nearly all actives have a fitted effect of over 50% in size
How it was run: (§2)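 Fluorescence intensity, read at 0, 8, 16, 24, 32 and 40 h of compound treatment, reflected dye binding to DNA of dead HEK293 cells; compounds (23 nL, DMSO) were added 5 h after plating cells with reagent.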

[10] = qHTS RealTime-Glo MT Cell Viability Assay in HepG2 cells - 40 hour (AID 1224870); note: nearly all actives have a fitted effect of over 50% in size
How it was run: (§3)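 HepG2 cells (600/well) mixed with RealTime-Glo MT reagent, settled 5 h at 37 C/5% CO2 before compound addition. Nonlytic NanoLuc luminescence from viable-cell prosubstrate reduction read repeatedly during 40 h treatment at 37 C.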

[11] = A CellTox Green Cytotoxicity Assay to monitor cytotoxicity in HEK293 cells - 40 hour (AID 1224871); note: nearly all actives have a fitted effect of over 45% in size
How it was run: as §2

[12] = qHTS RealTime-Glo MT Cell Viability Assay in HEK293 cells - 16 hour (AID 1224872)
How it was run: as §1

[13] = qHTS RealTime-Glo MT Cell Viability Assay in HepG2 cells - 8 hour (AID 1224873); note: nearly all actives have a fitted effect of over 55% in size
How it was run: as §3

[14] = qHTS RealTime-Glo MT Cell Viability Assay in HEK293 cells - 40 hour (AID 1224874); settings: RealTime-Glo luminescence; max response: stronger effect = lower value; note: nearly all actives have a fitted effect of over 50% in size
How it was run: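 Viable HEK293 cells reduce a cell-permeant prosubstrate; the product diffuses out and is consumed by NanoLuc in the medium to give light. Compounds went in after a 5 h incubation and plates were read over the treatment course.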

[15] = A CellTox Green Cytotoxicity Assay to monitor cytotoxicity in HEK293 cells - 24 hour (AID 1224875); note: series mostly up to about 77 µM; nearly all actives have a fitted effect of over 45% in size
How it was run: as §2

[16] = qHTS assay to identify small molecule agonists of the estrogen related receptor signaling pathway with the pleiotropic PPARgamma coactivator (PGC) from Tox21 10K library (AID 1224842); note: nearly all actives have a fitted effect of over 15% in size
How it was run: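 PGC/ERR reporter cell line, 2,000 cells per well, incubated 6 h at 37 C before 23 nL compound in DMSO was added. After 18 h at 37 C, One-Glo luminescence read following 30 min at room temperature.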

[17] = qHTS assay to identify small molecule antagonists of the estrogen related receptor (ERR) signaling pathway from Tox21 library (AID 1224848); note: nearly all actives have a fitted effect of over 50% in size
How it was run: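 ERR reporter cell line (from NTP) seeded 2,000 cells/well, rested 6 h at 37 C/5% CO2, then pin-dosed with compounds in DMSO. After 18 h at 37 C, ONE-Glo added; luminescence read after 30 min at room temperature.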

[18] = qHTS assay to identify small molecule agonists of the estrogen related receptor (ERR) signaling pathway from Tox21 library (AID 1224849; calls by dose curve; note: nearly all actives have a fitted effect of over 15% in size)
How it was run: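 Screening used an NTP-provided ERR luciferase cell line. Compounds in DMSO were added 6 h after seeding and left 18 h at 37 C before a 30 min ONE-Glo step and luminescence reading.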
% is set by controls: 0 for no effect and ±100 for the full control effect.

Chain of Thyrotropin receptor (Homo sapiens) (P16473 whole entry, looked up): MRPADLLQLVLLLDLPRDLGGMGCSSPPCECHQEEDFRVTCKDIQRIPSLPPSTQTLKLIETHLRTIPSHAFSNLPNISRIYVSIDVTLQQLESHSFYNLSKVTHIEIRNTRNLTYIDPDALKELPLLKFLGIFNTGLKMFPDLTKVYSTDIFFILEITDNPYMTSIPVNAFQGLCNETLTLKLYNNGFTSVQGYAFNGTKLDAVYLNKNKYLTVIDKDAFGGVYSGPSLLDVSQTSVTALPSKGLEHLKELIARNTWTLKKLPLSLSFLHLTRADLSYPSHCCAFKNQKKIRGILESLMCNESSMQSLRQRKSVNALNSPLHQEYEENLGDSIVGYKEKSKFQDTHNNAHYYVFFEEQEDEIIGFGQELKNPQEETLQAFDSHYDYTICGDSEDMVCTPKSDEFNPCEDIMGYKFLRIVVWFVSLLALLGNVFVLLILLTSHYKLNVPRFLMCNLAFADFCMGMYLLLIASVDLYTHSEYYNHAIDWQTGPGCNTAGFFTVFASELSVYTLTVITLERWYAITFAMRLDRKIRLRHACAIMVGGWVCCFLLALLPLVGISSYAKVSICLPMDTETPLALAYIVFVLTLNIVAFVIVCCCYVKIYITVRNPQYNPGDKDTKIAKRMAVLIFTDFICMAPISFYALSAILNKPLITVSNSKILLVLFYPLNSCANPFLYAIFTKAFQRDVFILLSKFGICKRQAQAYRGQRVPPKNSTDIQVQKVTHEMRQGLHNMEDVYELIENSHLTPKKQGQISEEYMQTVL

CCN(CCC#N)c1ccccc1
inactive: outcome [1] | outcome [2] | outcome [3] | outcome [4] | outcome [5] | Potency [6] | outcome [7] | Potency [8] | Potency [9] | outcome [10] | Potency [11] | Potency [12] | outcome [13] | max response [14] 2.36% | Potency [15]

COC(OC)C(C)c1ccccc1 (stereo not given)
inactive: outcome [1] | outcome [2] | outcome [3] | outcome [4] | outcome [5] | Potency [6] | outcome [7] | Potency [8] | outcome [10] | Potency [11] | Potency [12] | max response [14] 5.02% | Potency [15]

C=CCOc1cc(Cl)ccc1C(=O)NCCN(CC)CC
inactive: outcome [1] | outcome [2] | outcome [3] | outcome [4] | outcome [5] | Potency [6] | outcome [7] | Potency [8] | outcome [10] | Potency [12] | max response [14] -13.3%

CCOC(=O)OCC/C(SC(=O)OCC)=C(\C)N(C=O)Cc1cnc(C)nc1N
inactive: outcome [1] | outcome [2] | outcome [3] | outcome [4] | outcome [5] | Potency [6] | outcome [7] | Potency [8] | outcome [10] | Potency [11] | Potency [12] | outcome [13] | max response [14] 4.82% | Potency [15]

N#CCCOCCOCCC#N
inactive: outcome [1] | outcome [2] | outcome [3] | outcome [4] | outcome [5] | Potency [6] | outcome [7] | Potency [8] | Potency [9] | outcome [10] | Potency [11] | Potency [12] | outcome [13] | max response [14] 9.79% | Potency [15]

C=C(C)C(=O)OCCCCCCOC(=O)C(=C)C
inactive: outcome [1] | outcome [16] | outcome [3] | outcome [4] | outcome [5] | Potency [17] | outcome [18] | Potency [8] | Potency [9] | outcome [10] | Potency [11] | Potency [12] | outcome [13] | max response [14] 6.48% | Potency [15]

O=C(O)Cc1cccc(-c2cc(CCCCCCc3ccc(O[C@H]4O[C@H](CO)[C@@H](O)[C@H](O)[C@@H]4O)c(-c4cccc(CC(=O)O)c4)c3)ccc2O[C@H]2O[C@H](CO)[C@@H](O)[C@H](O)[C@@H]2O)c1
inactive: viability change, negative = cytotoxic [1] -0.865% [at 0.349 µM] | activation [2] 2.03% [at 0.349 µM] | activity change, negative = cytotoxicity [3] 6.42% [at 0.29 µM] | activation (H2AX phosphorylation) [4] 0.108% [at 0.582 µM] | activation [5] -0.541% [at 0.291 µM] | activity change, negative = cytotoxicity [6] -1.18% [at 0.582 µM] | activity change, negative = cytotoxic [8] 4.81% [at 0.29 µM] | activity change, negative = cytotoxic [10] -21.2% [at 0.29 µM] | cytotoxicity increase [11] -17.8% [at 0.29 µM] | activity change, negative = cytotoxicity [12] 3.33% [at 0.29 µM] | max response [14] -2.4% | activity change [15] -8.86% [at 0.29 µM, stronger effect = higher value]

O=C1OC(=O)c2ccccc21
inactive: outcome [1] | outcome [2] | outcome [3] | outcome [4] | outcome [5] | Potency [6] | Potency [8] | Potency [9] | outcome [10] | Potency [11] | Potency [12] | outcome [13] | max response [14] -12.4% | Potency [15]

CCCCCC(=O)OCC
inactive: outcome [1] | outcome [2] | outcome [3] | outcome [4] | outcome [5] | Potency [6] | outcome [7] | Potency [8] | Potency [9] | outcome [10] | Potency [11] | Potency [12] | outcome [13] | max response [14] 5.39% | Potency [15]

CCCCCCCCCCCCC
inactive: outcome [1] | outcome [2] | outcome [3] | outcome [4] | outcome [5] | Potency [6] | Potency [8] | Potency [9] | outcome [10] | Potency [11] | Potency [12] | max response [14] 7.99% | Potency [15]

C=CC(C)(O)CC/C=C(\C)CC (stereo not given)
inactive: outcome [1] | outcome [2] | outcome [3] | outcome [4] | outcome [5] | Potency [6] | outcome [10] | Potency [11] | Potency [12] | outcome [13] | max response [14] 5.46% | Potency [15]

CO[Si](CCCS)(OC)OC
inactive: outcome [1] | outcome [2] | outcome [3] | outcome [4] | outcome [5] | Potency [6] | outcome [7] | Potency [8] | outcome [10] | Potency [11] | Potency [12] | max response [14] 0.328% | Potency [15]

C=C(C)[C@@H]1CC[C@@H](C)C[C@@H]1O
inactive: outcome [1] | outcome [2] | outcome [3] | outcome [4] | outcome [5] | Potency [6] | outcome [7] | Potency [8] | Potency [9] | outcome [10] | Potency [11] | Potency [12] | max response [14] 0.357% | Potency [15]

O=[Si]=O
inactive: outcome [1] | outcome [16] | outcome [3] | outcome [4] | outcome [5] | Potency [17] | outcome [18] | outcome [7] | outcome [10] | Potency [11] | Potency [12] | max response [14] 0.247% | Potency [15]

CCCCCC1Nc2cc(C(F)(F)F)c(S(N)(=O)=O)cc2S(=O)(=O)N1 (stereo not given)
inactive: outcome [1] | outcome [2] | outcome [3] | outcome [4] | outcome [5] | Potency [6] | outcome [7] | Potency [9] | outcome [10] | Potency [11] | Potency [12] | outcome [13] | max response [14] -1.2% | Potency [15]

COc1ccc(OC)c(NC(=O)CC(C)=O)c1
inactive: outcome [1] | outcome [2] | outcome [3] | outcome [4] | outcome [5] | Potency [6] | Potency [8] | outcome [10] | Potency [11] | outcome [13] | max response [14] 2.24% | Potency [15]

NS(=O)(=O)c1ccc(Cl)c(S(N)(=O)=O)c1
inactive: outcome [1] | outcome [2] | outcome [3] | outcome [4] | outcome [5] | Potency [6] | outcome [7] | Potency [8] | Potency [9] | outcome [10] | Potency [11] | Potency [12] | outcome [13] | max response [14] 13.4% | Potency [15]
